Where “and” joins values, the source holds several entries; their conditions need not be identical. Identical values can stand only once. In all, about 5,500 compounds went through this assay and about 2,000 (36%) were called active. Another 18% or so got no clear call; they are omitted. No stated cut-off is given here; in the data, active means normalized growth mostly below about 0.91 (no sharp cut-off); inconclusive means no clear call, values can overlap the other calls; inactive means mostly above about 0.92. The list shows a part of the results.
Assay: chemical genetic growth profiling, strain panel (AID 1159580);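 further: tested at 20 µM; growth read once vehicle control cultures reached saturation at 30 °C; 1 = growth at the plate median or of vehicle wells; lower values mean less growth of the strain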
Details: S. cerevisiae deletion strains, growth OD

Measured: normalized growth

CCCC(CCC)C(=O)O
inactive: locus YAL013W, strain DEP1, active compounds read low 0.993 and 0.977 | locus YAL021C, strain ccr4, active compounds read low 1 | locus YAL026C, strain drs2, active compounds read low 1 | locus YAL030W, strain snc1, active compounds read low 1.01 | locus YAL040C, strain CLN3, active compounds read low 0.959 | locus YBL061C, strain skt5, active compounds read low 1 | locus YBR009C, strain hhf1, active compounds read low 1 | locus YBR021W, strain FUR4, active compounds read low 0.953 | locus YBR023C, strain chs3, active compounds read low 1.01 | locus YBR171W, strain sec66, active compounds read low 1.01 | locus YBR229C, strain ROT2, active compounds read low 0.992 | locus YBR231C, strain swc5, active compounds read low 1.01 | locus YBR279W, strain paf1, active compounds read low 1.02 | locus YCL011C, strain gbp2, active compounds read low 1.01 | locus YCL016C, strain dcc1, active compounds read low 1.01 | locus YCL029C, strain bik1, active compounds read low 0.954 | locus YCL061C, strain MRC1 (second series), active compounds read low 0.985 | locus YCL061C, strain MRC1, active compounds read low 1 | locus YCL069W, strain vba3, active compounds read low 1.02 | locus YCR088W, strain abp1, active compounds read low 1.01 | locus YDL005C, strain med2, active compounds read low 1.01 | locus YDL035C, strain GPR1, active compounds read low 1 | locus YDL040C, strain nat1, active compounds read low 1.01 | locus YDL074C, strain BRE1, active compounds read low 1 | locus YDL101C, strain DUN1, active compounds read low 1.01 | locus YDL185W, strain tfp1, active compounds read low 0.964 | locus YDL192W, strain arf1, active compounds read low 0.97 | locus YDR001C, strain nth1, active compounds read low 1.01 | locus YDR069C, strain doa4, active compounds read low 1.01 | locus YDR101C, strain arx1, active compounds read low 0.963 | locus YDR137W, strain rgp1, active compounds read low 0.985 | locus YDR150W, strain NUM1, active compounds read low 0.981 | locus YDR159W, strain sac3, active compounds read low 1.01 | locus YDR162C, strain NBP2, active compounds read low 1 | locus YDR195W, strain ref2 1.02 | locus YDR297W, strain sur2, active compounds read low 1 | locus YDR318W, strain mcm21, active compounds read low 0.97 | locus YDR334W, strain swr1, active compounds read low 1.02 | locus YDR335W, strain msn5, active compounds read low 1.01 | locus YDR363W, strain ESC2, active compounds read low 0.994 | locus YDR388W, active compounds read low 0.967 | locus YDR392W, strain spt3, active compounds read low 0.95 | locus YDR502C, strain sam2, active compounds read low 0.965 | locus YEL003W, strain gim4, active compounds read low 1.01 | locus YEL037C, strain rad23, active compounds read low 1.01 | locus YEL061C, strain CIN8 (second series), active compounds read low 1.01 | locus YEL061C, strain CIN8, active compounds read low 0.994 | locus YER002W, strain NOP16, active compounds read low 0.979 | locus YER015W, strain faa2, active compounds read low 1.02 | locus YER016W, strain bim1, active compounds read low 1 | locus YER110C, active compounds read low 0.985 | locus YER111C, strain swi4, active compounds read low 1.02 | locus YER155C, strain BEM2 (second series), active compounds read low 0.996 | locus YER155C, strain BEM2, active compounds read low 0.975 | locus YER167W, strain BCK2, active compounds read low 0.986 | locus YFR010W, strain ubp6, active compounds read low 1.02 | locus YGL078C, strain dbp3, active compounds read low 0.963 | locus YGL086W, strain mad1, active compounds read low 0.964 | locus YGL167C, strain pmr1, active compounds read low 1.01 | locus YGL173C, strain kem1, active compounds read low 1.01 | locus YGL227W, strain vid30, active compounds read low 1.01 | locus YGL240W, strain doc1, active compounds read low 1.01 | locus YGL248W, strain PDE1, active compounds read low 0.998 | locus YGL253W, strain hxk2, active compounds read low 1.01 | locus YGR078C, strain PAC10, active compounds read low 0.989 | locus YGR135W, strain pre9, active compounds read low 1 | locus YGR252W, strain gcn5, active compounds read low 0.967 | locus YHR013C, strain ard1, active compounds read low 1.03 | locus YHR027C, strain rpn1, active compounds read low 1.03 | locus YHR030C, strain SLT2, active compounds read low 0.987 and 0.951 | locus YHR079C, strain IRE1 (second series), active compounds read low 0.966 | locus YHR079C, strain IRE1, active compounds read low 0.951 | locus YHR094C, strain hxt1, active compounds read low 0.97 | locus YHR129C, strain ARP1, active compounds read low 0.994 | locus YHR142W, strain chs7, active compounds read low 1.03 | locus YHR200W, strain rpn10, active compounds read low 0.971 | locus YIL066C, strain RNR3, active compounds read low 0.992 | locus YIL073C, strain SPO22, active compounds read low 1.03 | locus YIR030C, strain dcg1, active compounds read low 0.966 | locus YJL092W, strain hpr5, active compounds read low 1.01 | locus YJL095W, strain BCK1 (second series), active compounds read low 1.01 | locus YJL095W, strain BCK1, active compounds read low 0.993 and 0.94 | locus YJL115W, strain asf1, active compounds read low 1.02 | locus YJL129C, strain trk1, active compounds read low 1.01 | locus YJL134W, strain LCB3, active compounds read low 0.993 | locus YJL154C, strain vps35, active compounds read low 1.01 | locus YJL164C, strain tpk1, active compounds read low 1 | locus YJL166W, strain qcr8, active compounds read low 1.01 | locus YJL168C, strain set2, active compounds read low 0.986 | locus YJL187C, strain SWE1 (second series), active compounds read low 0.992 | locus YJL187C, strain SWE1, active compounds read low 1.01 | locus YJR043C, strain POL32, active compounds read low 1.01 | locus YJR066W, strain TOR1, active compounds read low 0.926 | locus YJR075W, strain HOC1, active compounds read low 0.982 | locus YKL009W, strain mrt4, active compounds read low 0.977 | locus YKL160W, strain elf1, active compounds read low 1 | locus YKR001C, strain vps1, active compounds read low 0.932 | locus YKR026C, strain gcn3, active compounds read low 1.01 | locus YKR091W, strain srl3, active compounds read low 1.01 | locus YLL001W, strain dnm1, active compounds read low 1 | locus YLL026W, active compounds read low 0.993 | locus YLL041C, strain sdh2, active compounds read low 1.01 | locus YLR027C, strain aat2, active compounds read low 1 | locus YLR039C, strain RIC1, active compounds read low 0.97 | locus YLR058C, strain SHM2, active compounds read low 0.999 | locus YLR102C, strain apc9, active compounds read low 0.977 | locus YLR221C, strain rsa3, active compounds read low 0.999 | locus YLR258W, strain gsy2, active compounds read low 1.01 | locus YLR262C, strain YPT6 (second series), active compounds read low 0.99 | locus YLR262C, strain YPT6, active compounds read low 0.945 | locus YLR268W, strain sec22, active compounds read low 0.961 | locus YLR320W, strain mms22, active compounds read low 1.01 | locus YLR330W, strain CHS5, active compounds read low 0.992 | locus YLR342W, strain FKS1 (second series), active compounds read low 1.01 | locus YLR342W, strain FKS1, active compounds read low 1.01 | locus YLR357W, strain rsc2, active compounds read low 1.06 | locus YLR370C, strain arc18, active compounds read low 1.01 | locus YLR371W, strain rom2, active compounds read low 0.975 | locus YLR384C, strain iki3, active compounds read low 1.01 | locus YLR418C, strain cdc73, active compounds read low 0.987 | locus YML016C, strain PPZ1, active compounds read low 0.992 | locus YML032C, strain rad52, active compounds read low 0.98 | locus YML120C, strain ndi1, active compounds read low 1 | locus YML124C, strain tub3, active compounds read low 0.95 | locus YMR058W, strain fet3, active compounds read low 1.01 | locus YMR078C, strain ctf18, active compounds read low 0.967 | locus YMR125W, strain sto1, active compounds read low 1.03 | locus YMR129W, active compounds read low 1.01 | locus YMR205C, strain PFK2, active compounds read low 1.02 | locus YMR223W, strain ubp8, active compounds read low 0.994 | locus YMR231W, strain pep5, active compounds read low 1.02 | locus YMR263W, strain SAP30, active compounds read low 0.999 | locus YMR307W, strain GAS1, active compounds read low 1.04 | locus YNL067W, strain RPL9B, active compounds read low 0.988 | locus YNL071W, strain lat1, active compounds read low 1.01 | locus YNL128W, strain TEP1, active compounds read low 1 | locus YNL175C, strain NOP13, active compounds read low 1 | locus YNL183C, strain NPR1, active compounds read low 0.931 | locus YNL197C, strain WHI3, active compounds read low 0.971 | locus YNL209W, strain ssb2, active compounds read low 1.01 | locus YNL224C, strain SQS1, active compounds read low 0.981 | locus YNL233W, strain BNI4, active compounds read low 0.977 | locus YNL248C, strain rpa49, active compounds read low 1.04 | locus YNL250W, strain rad50, active compounds read low 0.937 | locus YNL271C, strain bni1, active compounds read low 0.942 | locus YNL298W, strain CLA4, active compounds read low 0.969 | locus YNL307C, strain MCK1, active compounds read low 0.945 | locus YNL322C, strain KRE1 (second series), active compounds read low 1 | locus YNL322C, strain KRE1, active compounds read low 0.983 and 0.987 | locus YNR049C, strain mso1, active compounds read low 1.01 | locus YNR052C, strain pop2, active compounds read low 0.985 | locus YOL006C, strain TOP1, active compounds read low 1.05 | locus YOL012C, strain htz1 1.46 | locus YOL147C, strain pex11, active compounds read low 0.961 | locus YOR001W, strain rrp6, active compounds read low 1.01 | locus YOR061W, strain CKA2, active compounds read low 0.998 | locus YOR069W, strain VPS5, active compounds read low 0.985 | locus YOR070C, strain gyp1, active compounds read low 1.01 | locus YOR080W, strain dia2, active compounds read low 1.02 | locus YOR083W, strain WHI5 (second series), active compounds read low 0.985 | locus YOR083W, strain WHI5, active compounds read low 0.998 | locus YOR106W, strain vam3, active compounds read low 1.01 | locus YOR136W, strain idh2, active compounds read low 0.968 | locus YOR144C, strain elg1, active compounds read low 0.965 | locus YOR184W, strain ser1, active compounds read low 0.966 | locus YOR231W, strain MKK1, active compounds read low 0.935 | locus YOR265W, strain rbl2, active compounds read low 1.01 | locus YOR270C, strain vph1, active compounds read low 1.07 | locus YOR290C, strain snf2, active compounds read low 1 | locus YOR316C, strain cot1, active compounds read low 0.977 | locus YPL051W, strain arl3, active compounds read low 0.999 | locus YPL055C, strain LGE1, active compounds read low 1 | locus YPL078C, strain atp4, active compounds read low 1.01 | locus YPL106C, strain sse1, active compounds read low 1.01 | locus YPL240C, strain hsp82, active compounds read low 1.02 | locus YPL256C, strain CLN2, active compounds read low 0.882 | locus YPR119W, strain clb2, active compounds read low 0.976 | locus YPR163C, strain tif3, active compounds read low 0.959 | locus YPR167C, strain met16, active compounds read low 0.973 | strain wtn01, active compounds read low 0.954
active: locus YIL125W, strain kgd1, active compounds read low 0.92 | locus YKL068W, active compounds read low 0.91 | locus YKL085W, strain MDH1 (second series), active compounds read low 0.918 | locus YKL085W, strain MDH1, active compounds read low 0.918 | locus YLR113W, strain HOG1, active compounds read low 0.853 | locus YPR141C, strain kar3, active compounds read low 0.871
